# Test results taken from the supplement of paper PMC10849652.
# About 7,900 targets were measured; listed, in parts, are those with a hit and a random draw of the rest. About 0.6% of all pairs of compound and target were hits. Values without a mark were called inactive.
# How the values were obtained:
# Assay in all cases: log2 fold change, soluble protein after heating vs DMSO (PISA); higher = thermal stabilisation; K562 cells, 10 uM, 30 min; active = over 0.2 and 3.5 SD of the protein, either way, in both replicates (recomputed)
# [1] = compound: CC1=C(C=C(C=C1)NC(=O)C2=CC(=CC=C2)C(C)(C)C#N)NC3=CC4=C(C=C3)N=CN(C4=O)C
# Outline: (§1)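 Soluble protein was defined as the supernatant after 21,000xg for 90 min. It came from K562 cells at 2×10^6 cells/mL given 10 μM compound for 30 min, heated in aliquots for 3 min across 48°C-58°C, pooled, and extracted in PBS with 0.5% NP-40 at 4°C, and was quantified by TMTpro 16plex LC-MS/MS with equalised channel sums. Thermal stability against control samples, from duplicates, is reported as log2 fold change.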
# [2] = compound: CC1=C(C=C(C=C1)NC(=O)C2=CC(=CC=C2)N(C)C)NC(=O)C3=CC=C(C=C3)O
# Outline: as §1
# [3] = compound: CC1=CC=C(C=C1)SC2=C3C=C(SC3=CN=C2)C(=O)N
# Outline: as §1
# [4] = compound: CC1=NC(=CC=C1)C2=C(N=C(N2)C(C)(C)C)C3=CC4=NC=CN=C4C=C3
# Outline: as §1
# Nexturastat A = compound: CCCCN(Cc1ccc(C(=O)NO)cc1)C(=O)Nc1ccccc1 [Nexturastat A]
# Outline: as §1
# vemurafenib = compound: CCCS(=O)(=O)Nc1ccc(F)c(C(=O)c2c[nH]c3ncc(-c4ccc(Cl)cc4)cc23)c1F [vemurafenib]
# Outline: as §1
# [5] = compound: CCCS(=O)(=O)Nc1ccc(F)c(C(=O)c2c[nH]c3ncc(Cl)cc23)c1F
# Outline: as §1
# [6] = compound: CCCc1cc(C)[nH]c(=O)c1CNC(=O)c1cc(-c2ccnc(N3CCN(C)CC3)c2)cc2c1cnn2C(C)C
# Outline: as §1
# givinostat = compound: CCN(CC)Cc1ccc2cc(COC(=O)Nc3ccc(C(=O)NO)cc3)ccc2c1 [givinostat]
# Outline: as §1
# barasertib = compound: CCN(CCCOc1ccc2c(Nc3cc(CC(=O)Nc4cccc(F)c4)[nH]n3)ncnc2c1)CCOP(=O)(O)O [barasertib]
# Outline: as §1
# Chain of UniProt P51692 (P51692 whole entry, looked up): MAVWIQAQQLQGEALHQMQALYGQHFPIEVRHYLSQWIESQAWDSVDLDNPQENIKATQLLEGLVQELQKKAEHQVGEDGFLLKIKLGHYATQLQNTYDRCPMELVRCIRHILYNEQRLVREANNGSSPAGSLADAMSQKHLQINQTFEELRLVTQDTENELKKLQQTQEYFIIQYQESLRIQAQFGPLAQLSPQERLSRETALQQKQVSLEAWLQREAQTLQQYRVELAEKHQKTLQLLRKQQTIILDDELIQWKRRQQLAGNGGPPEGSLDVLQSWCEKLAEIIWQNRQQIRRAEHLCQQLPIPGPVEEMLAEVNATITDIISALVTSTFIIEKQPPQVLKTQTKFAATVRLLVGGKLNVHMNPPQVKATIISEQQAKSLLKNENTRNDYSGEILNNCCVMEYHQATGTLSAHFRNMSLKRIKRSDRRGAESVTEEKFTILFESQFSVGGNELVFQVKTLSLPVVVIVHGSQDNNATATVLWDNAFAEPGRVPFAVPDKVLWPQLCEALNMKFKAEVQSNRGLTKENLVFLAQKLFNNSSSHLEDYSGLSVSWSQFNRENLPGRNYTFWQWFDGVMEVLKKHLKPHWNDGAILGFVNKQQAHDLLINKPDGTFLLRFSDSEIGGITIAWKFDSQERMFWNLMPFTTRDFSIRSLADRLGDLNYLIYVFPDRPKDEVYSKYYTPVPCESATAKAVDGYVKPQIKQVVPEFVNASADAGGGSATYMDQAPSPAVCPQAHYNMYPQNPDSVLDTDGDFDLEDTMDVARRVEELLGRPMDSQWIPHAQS
# Chain of UniProt Q05519 (Q05519 whole entry, looked up): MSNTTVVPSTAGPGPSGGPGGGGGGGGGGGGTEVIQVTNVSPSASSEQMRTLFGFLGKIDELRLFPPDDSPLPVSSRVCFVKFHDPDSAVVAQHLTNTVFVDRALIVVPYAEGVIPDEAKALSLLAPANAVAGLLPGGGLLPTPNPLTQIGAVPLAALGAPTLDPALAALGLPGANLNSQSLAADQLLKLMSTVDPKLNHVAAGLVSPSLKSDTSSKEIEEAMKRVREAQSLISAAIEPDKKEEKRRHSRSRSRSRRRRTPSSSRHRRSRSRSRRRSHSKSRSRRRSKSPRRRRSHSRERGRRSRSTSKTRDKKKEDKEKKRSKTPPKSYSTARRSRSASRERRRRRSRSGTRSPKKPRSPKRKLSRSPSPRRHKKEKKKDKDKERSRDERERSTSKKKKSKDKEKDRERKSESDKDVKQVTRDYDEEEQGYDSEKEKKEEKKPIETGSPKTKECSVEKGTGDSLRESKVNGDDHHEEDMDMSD
# Chain of UniProt Q99523 (Q99523 whole entry, looked up): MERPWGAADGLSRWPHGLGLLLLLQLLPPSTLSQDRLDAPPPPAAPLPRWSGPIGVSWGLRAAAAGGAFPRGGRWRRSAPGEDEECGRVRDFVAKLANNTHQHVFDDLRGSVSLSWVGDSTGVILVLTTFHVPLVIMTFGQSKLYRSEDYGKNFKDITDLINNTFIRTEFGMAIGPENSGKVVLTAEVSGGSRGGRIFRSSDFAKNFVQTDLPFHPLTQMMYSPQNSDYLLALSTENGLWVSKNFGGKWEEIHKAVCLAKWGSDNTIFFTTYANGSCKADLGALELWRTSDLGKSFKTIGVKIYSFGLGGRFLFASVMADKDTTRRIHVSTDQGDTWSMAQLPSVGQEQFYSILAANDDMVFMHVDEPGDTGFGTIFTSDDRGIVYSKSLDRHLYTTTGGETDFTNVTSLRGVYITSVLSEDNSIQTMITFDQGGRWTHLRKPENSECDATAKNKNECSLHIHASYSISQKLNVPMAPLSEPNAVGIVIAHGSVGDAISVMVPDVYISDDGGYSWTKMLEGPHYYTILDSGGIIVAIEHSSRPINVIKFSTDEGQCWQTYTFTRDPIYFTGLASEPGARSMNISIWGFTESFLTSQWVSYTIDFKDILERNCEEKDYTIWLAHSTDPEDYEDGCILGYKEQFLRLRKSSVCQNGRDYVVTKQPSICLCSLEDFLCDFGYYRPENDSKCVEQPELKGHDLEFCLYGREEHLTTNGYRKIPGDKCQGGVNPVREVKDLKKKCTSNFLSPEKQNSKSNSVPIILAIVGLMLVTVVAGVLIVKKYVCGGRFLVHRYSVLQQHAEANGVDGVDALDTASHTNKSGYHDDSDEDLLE
# Chain of UniProt Q6P1M0 (Q6P1M0 whole entry, looked up): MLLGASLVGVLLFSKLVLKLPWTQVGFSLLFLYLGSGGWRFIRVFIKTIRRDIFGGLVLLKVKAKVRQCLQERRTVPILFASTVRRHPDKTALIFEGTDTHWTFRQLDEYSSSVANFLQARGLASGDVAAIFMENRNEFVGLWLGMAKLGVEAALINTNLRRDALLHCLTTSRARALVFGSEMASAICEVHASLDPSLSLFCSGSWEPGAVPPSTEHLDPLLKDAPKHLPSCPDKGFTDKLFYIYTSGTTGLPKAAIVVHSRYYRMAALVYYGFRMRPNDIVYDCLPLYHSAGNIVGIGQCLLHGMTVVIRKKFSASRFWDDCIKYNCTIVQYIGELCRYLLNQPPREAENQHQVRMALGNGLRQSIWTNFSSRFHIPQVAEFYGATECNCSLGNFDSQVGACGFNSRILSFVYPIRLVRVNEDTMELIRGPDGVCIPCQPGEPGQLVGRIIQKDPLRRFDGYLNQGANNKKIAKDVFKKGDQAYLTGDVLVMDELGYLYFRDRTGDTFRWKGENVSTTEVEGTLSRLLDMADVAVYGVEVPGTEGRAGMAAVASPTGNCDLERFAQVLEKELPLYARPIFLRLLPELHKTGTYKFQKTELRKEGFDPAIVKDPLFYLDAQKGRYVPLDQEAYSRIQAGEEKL
# Chain of UniProt Q96DW6 (Q96DW6 whole entry, looked up): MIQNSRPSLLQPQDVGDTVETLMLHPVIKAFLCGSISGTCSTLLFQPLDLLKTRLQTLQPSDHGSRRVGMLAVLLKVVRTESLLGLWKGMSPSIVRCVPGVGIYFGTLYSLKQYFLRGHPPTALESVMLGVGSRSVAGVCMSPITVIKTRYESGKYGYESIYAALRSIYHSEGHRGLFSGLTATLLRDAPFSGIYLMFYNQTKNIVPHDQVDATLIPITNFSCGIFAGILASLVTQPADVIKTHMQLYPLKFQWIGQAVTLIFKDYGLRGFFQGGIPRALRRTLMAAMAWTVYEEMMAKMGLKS
# Chain of UniProt O00506 (O00506 whole entry, looked up): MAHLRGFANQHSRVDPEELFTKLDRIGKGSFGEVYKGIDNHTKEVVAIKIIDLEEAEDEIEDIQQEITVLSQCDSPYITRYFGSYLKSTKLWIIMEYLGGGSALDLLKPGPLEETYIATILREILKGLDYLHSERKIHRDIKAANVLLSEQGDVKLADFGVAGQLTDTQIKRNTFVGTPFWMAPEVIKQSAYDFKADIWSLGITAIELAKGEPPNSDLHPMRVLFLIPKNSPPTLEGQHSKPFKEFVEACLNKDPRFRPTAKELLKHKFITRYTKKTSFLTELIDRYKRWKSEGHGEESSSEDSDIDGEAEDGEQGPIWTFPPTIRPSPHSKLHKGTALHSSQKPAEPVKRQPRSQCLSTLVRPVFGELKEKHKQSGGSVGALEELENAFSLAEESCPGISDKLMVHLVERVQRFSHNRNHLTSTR
# Chain of UniProt Q15833 (Q15833 whole entry, looked up): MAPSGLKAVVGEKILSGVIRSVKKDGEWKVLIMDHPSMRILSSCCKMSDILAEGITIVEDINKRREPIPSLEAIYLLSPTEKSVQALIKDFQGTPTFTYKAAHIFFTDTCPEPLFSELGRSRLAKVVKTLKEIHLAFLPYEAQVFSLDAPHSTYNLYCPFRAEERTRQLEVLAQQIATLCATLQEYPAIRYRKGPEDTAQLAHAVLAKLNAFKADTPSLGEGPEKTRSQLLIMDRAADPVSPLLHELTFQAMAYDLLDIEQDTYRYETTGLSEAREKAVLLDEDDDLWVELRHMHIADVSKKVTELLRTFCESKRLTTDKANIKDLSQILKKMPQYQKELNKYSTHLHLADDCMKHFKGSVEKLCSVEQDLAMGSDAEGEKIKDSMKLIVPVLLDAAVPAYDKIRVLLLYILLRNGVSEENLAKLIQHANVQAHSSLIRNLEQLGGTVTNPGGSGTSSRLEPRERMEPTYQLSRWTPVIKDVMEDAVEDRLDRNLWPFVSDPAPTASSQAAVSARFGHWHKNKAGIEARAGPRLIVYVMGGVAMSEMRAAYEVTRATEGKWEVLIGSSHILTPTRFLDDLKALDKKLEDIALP
# Chain of UniProt Q96BW9 (Q96BW9 whole entry, looked up): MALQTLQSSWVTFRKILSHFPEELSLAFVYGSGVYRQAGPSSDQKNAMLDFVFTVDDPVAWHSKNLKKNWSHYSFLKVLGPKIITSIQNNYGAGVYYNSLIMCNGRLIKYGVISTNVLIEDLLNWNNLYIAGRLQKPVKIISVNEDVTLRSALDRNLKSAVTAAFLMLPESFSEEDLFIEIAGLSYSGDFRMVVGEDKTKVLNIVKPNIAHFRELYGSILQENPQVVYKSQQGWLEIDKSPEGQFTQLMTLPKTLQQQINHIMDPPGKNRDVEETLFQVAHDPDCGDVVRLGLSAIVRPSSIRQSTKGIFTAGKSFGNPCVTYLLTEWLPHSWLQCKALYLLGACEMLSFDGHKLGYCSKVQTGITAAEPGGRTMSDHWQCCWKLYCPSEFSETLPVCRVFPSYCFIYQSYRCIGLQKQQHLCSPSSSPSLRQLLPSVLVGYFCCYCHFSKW
# Chain of UniProt Q13043 (Q13043 whole entry, looked up): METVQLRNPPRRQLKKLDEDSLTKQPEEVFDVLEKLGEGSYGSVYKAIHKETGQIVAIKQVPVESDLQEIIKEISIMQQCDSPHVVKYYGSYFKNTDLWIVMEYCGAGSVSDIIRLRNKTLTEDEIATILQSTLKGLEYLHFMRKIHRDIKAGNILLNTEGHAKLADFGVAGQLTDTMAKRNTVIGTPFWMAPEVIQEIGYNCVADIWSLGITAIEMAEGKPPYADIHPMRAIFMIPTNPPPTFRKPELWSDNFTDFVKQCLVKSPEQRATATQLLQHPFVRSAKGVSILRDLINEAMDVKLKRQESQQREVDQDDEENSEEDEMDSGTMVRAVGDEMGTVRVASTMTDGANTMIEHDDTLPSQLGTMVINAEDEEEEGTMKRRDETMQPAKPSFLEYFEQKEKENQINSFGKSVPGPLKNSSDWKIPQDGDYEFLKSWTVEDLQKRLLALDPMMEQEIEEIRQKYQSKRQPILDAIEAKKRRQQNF
Target,log2 fold change [1],log2 fold change [2],log2 fold change [3],log2 fold change [4],log2 fold change (Nexturastat A),log2 fold change (vemurafenib),log2 fold change [5],log2 fold change [6],log2 fold change (givinostat),log2 fold change (barasertib)
SRSF11 (UniProt Q05519),-0.029,-0.058,0.009,0.032,-0.022,0.007,0.087,0.053,0.059,0.023
SORT1 (UniProt Q99523),-0.042,0.013,-0.006,-0.012,-0.038,-0.003,-0.008,-0.072,-0.003,0.015
SUN2 (UniProt Q9UH99),0.023,0.001,-0.017,-0.025,0.005,-0.026,0.015,0.013,0.005,-0.012
STK38 (UniProt Q15208),0.099,-0.054,0.013,0.004,-0.062,0.091,0.12,0.049,0.048,0.022
STAT5B (UniProt P51692),-0.165,-0.102,0.222,0.111,0.014,0.046,0.08,0.101,0.145,0.113
STK4 (UniProt Q13043),-0.065,0.018,-0.022,0.007,0.004,-0.024,-0.014,0.005,-0.006,0.032
TIMM21 (UniProt Q9BVV7),0.014,0.008,0.035,0.058,-0.121,0.032,0.067,-0.005,0.005,0.034
TCOF1 isoform 4 (UniProt Q13428),-0.03,0.015,-0.028,-0.019,-0.001,-0.029,-0.012,-0.004,0.056,0.006
STK25 (UniProt O00506),-0.102,0.014,-0.011,0.029,-0.006,-0.021,0.011,-0.052,0.056,0.025
SRSF9 (UniProt Q13242),-0.044,0.015,-0.083,-0.082,0.37,-0.116,0.076,0.075,0.151,-0.082
STXBP2 isoform 3 (UniProt Q15833),0,-0.042,0.036,-0.017,0.128,0.155,0.032,0.063,0.125,0.068
SPINDOC (UniProt Q9BUA3),0.157,0.037,-0.074,-0.139,-0.014,0.113,0.11,-0.013,-0.127,0.129
SUOX (UniProt P51687),-0.012,-0.002,-0.007,-0.334 (active),-0.021,-0.046,-0.051,0.023,-0.033,0.007
SNRNP40 (UniProt Q96DI7),0.01,0.001,-0.06,-0.023,0,-0.027,-0.046,-0.037,-0.035,-0.04
STAT5A (UniProt P42229),-0.033,-0.113,0.072,0.011,-0.009,0.067,0.067,0.141,0.156,0.096
SLC25A38 (UniProt Q96DW6),0.075,-0.011,-0.047,0.076,-0.012,-0.059,-0.019,-0.145,-0.004,0.014
SREK1 isoform 2 (UniProt Q8WXA9),-0.335,-0.083,0,0.045,0.108,0.019,0.096,-0.069,0.062,-0.057
TAMM41 isoform 3 (UniProt Q96BW9),-0.021,-0.013,0.049,0.056,-0.084,-0.006,0.04,-0.062,0.036,0.046
STX17 (UniProt P56962),-0.036,-0.064,-0.023,0.039,0.126,0.12,0.12,-0.07,0.152,0.011
SLC27A4 (UniProt Q6P1M0),-0.074,-0.072,0.011,-0.096,-0.014,-0.039,-0.031,-0.017,0.021,0.056
TBK1 (UniProt Q9UHD2),-0.018,-0.03,0.019,-0.007,0.163,-0.012,0.089,0.083,0.065,0.028
SRC isoform 2 (UniProt P12931),-0.006,0.022,-0.016,-0.06,-0.075,0.068,0.069,-0.06,-0.091,-0.01
SRPRA (UniProt P08240),0.089,-0.06,0.018,0.047,0,0.038,0.069,0.001,0.018,0.04
SNRNP27 (UniProt Q8WVK2),-0.015,-0.006,-0.008,0.007,-0.02,-0.031,-0.021,-0.361,-0.032,-0.039
SSR3 isoform 2 (UniProt Q9UNL2),-0.032,0.123,-0.014,0.022,-0.103,0.11,-0.011,-0.075,-0.042,0.017
SUMO1 (UniProt P63165),-0.064,-0.045,0.4,0.024,-0.142,-0.051,0.657 (active),-0.071,-0.172,-0.055
SNX3 (UniProt O60493),-0.013,-0.064,0.073,-0.004,0.037,0.046,0.122,0.02,0.09,0.045
